We go through 1 sequence from PMC7862700, “An all-to-all approach to the identification of sequence-specific readers for epigenetic DNA modifications on cytosine”.

Assay in all cases: DAPPL (digital affinity profiling via proximity ligation, sequencing); 10 mM Tris-HCl pH 7.5, 50 mM NaCl, 1 mM DTT, 4% glycerol, room temperature, 30 min; GST-TFs on glutathione beads, 16-mer random dsDNA library, 0.1% formaldehyde crosslink after washing; high values mean tight binding
The target of one assay is T1, FLI1 (Homo sapiens, UniProt Q01543 1-452).
T1 sequence: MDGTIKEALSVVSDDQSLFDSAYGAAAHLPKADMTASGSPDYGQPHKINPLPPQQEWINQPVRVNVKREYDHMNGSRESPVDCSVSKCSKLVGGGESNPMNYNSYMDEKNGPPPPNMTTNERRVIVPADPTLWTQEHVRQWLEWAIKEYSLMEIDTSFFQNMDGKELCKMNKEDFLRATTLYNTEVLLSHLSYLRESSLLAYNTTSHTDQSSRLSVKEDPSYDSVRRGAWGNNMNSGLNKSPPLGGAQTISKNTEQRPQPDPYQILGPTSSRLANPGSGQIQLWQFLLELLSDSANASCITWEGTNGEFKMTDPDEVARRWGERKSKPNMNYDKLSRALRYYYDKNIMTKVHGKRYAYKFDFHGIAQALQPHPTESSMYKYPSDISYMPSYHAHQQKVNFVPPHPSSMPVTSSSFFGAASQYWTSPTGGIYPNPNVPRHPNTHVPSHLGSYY
Particulars: protein: recombinant; tags: N-terminal GST; dsDNA, one strand shown. The procedure, abridged:
(§1)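 Yeast served to express human transcription factors as GST fusions, which were then captured on glutathione beads and labelled with DNA barcodes. Pooled with a tag-only sample, they were incubated with 200 nmole of a 16-mer random double-stranded DNA library for 30 min at room temperature in Tris/NaCl/DTT/glycerol buffer, washed, crosslinked with 0.1% formaldehyde, ligated by proximity, amplified by PCR and sequenced. Dividing each hexamer's read frequency for a factor by its frequency for the tag-only sample gives the binding signal.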

The next assay deals with T2, ELK1 (Homo sapiens, UniProt P19419 1-428).
T2 sequence: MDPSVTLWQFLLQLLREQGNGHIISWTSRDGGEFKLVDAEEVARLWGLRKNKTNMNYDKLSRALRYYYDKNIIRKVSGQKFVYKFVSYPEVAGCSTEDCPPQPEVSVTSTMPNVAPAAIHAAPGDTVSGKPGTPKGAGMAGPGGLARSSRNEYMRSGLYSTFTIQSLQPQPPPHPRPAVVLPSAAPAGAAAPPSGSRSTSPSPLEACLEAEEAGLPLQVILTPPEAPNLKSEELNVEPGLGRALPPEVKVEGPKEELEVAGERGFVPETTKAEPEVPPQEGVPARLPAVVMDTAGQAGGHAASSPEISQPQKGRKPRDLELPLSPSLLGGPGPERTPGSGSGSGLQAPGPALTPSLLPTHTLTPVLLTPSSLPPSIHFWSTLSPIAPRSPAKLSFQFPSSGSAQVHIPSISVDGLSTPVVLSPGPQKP
Particulars: protein: recombinant; tags: N-terminal GST; dsDNA, one strand shown. The procedure, abridged:
as §1

The target of a further assay is T3, GABPA (Homo sapiens, UniProt Q06546 1-454).
T3 sequence: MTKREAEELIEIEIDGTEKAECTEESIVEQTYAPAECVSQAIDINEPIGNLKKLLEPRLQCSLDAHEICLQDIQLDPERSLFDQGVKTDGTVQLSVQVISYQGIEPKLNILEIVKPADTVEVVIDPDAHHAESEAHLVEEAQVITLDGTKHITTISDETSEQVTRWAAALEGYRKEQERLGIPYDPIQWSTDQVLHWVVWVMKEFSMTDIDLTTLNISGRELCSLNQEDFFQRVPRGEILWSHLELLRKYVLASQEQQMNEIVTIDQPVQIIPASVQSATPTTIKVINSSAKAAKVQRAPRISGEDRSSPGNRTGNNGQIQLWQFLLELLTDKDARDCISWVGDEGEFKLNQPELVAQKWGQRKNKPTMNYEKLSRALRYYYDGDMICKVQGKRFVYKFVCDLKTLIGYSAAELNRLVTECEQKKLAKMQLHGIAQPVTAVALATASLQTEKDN
Particulars: protein: recombinant; tags: N-terminal GST; dsDNA, one strand shown. The procedure, abridged: as §1

Another assay concerns the target T4, ERG (Homo sapiens, UniProt P11308 1-479).
T4 sequence: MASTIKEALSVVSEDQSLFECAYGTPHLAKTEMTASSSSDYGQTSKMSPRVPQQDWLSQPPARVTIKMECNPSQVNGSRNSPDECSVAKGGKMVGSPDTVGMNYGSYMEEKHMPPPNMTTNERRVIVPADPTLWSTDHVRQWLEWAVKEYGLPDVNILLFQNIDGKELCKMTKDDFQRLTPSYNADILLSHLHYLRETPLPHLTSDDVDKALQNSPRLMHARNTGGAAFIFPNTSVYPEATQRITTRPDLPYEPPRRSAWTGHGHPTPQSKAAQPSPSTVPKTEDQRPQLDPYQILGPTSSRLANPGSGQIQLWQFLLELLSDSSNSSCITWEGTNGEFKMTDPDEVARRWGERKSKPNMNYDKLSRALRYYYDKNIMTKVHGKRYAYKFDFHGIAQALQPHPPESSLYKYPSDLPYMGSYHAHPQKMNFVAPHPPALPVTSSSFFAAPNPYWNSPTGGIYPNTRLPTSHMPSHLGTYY
Particulars: protein: recombinant; tags: N-terminal GST; dsDNA, one strand shown. The procedure, abridged:
as §1

In the next assay the target is ELF1 (Homo sapiens, UniProt P32519 1-619). To be noted: protein: recombinant; tags: N-terminal GST; dsDNA, one strand shown. The procedure, abridged: as §1
Sequence of ELF1 (P32519 whole entry): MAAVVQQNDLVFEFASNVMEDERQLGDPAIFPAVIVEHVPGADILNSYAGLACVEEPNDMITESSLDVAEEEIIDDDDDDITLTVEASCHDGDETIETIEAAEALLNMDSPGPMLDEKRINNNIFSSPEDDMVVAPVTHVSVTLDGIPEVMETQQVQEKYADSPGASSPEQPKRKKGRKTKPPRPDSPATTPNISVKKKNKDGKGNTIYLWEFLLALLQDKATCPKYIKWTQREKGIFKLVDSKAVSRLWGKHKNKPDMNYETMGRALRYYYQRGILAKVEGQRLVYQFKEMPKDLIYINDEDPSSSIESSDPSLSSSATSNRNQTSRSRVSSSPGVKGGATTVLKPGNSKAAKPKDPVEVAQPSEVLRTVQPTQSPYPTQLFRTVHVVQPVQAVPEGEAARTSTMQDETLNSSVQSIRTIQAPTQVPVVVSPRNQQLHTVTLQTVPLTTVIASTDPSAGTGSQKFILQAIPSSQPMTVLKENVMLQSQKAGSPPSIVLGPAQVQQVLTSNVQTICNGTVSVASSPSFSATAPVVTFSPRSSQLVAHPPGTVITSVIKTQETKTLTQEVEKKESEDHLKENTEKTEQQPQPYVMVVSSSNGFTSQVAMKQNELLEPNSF
The next assay has as its target T5, EHF (Homo sapiens, UniProt Q9NZC4 1-300).
T5 sequence: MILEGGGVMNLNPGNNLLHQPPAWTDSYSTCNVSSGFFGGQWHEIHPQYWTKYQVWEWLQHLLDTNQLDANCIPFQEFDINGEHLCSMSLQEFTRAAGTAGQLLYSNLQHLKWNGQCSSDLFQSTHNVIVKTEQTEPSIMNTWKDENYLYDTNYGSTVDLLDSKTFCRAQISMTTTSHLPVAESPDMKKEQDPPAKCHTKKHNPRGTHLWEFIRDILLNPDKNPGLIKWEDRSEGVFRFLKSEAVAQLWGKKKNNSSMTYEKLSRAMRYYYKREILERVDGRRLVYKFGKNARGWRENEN
Particulars: protein: recombinant; tags: N-terminal GST; dsDNA, one strand shown. The procedure, abridged: as §1

A further assay addresses SPI1 (Homo sapiens, UniProt P17947 1-270). To be noted: protein: recombinant; tags: N-terminal GST; dsDNA, one strand shown. The procedure, abridged:
as §1

In the next assay the target is SPIB (Homo sapiens, UniProt Q01892 1-262). Particulars: protein: recombinant; tags: N-terminal GST; dsDNA, one strand shown. The procedure, abridged: as §1
Sequence of SPIB (Q01892 whole entry): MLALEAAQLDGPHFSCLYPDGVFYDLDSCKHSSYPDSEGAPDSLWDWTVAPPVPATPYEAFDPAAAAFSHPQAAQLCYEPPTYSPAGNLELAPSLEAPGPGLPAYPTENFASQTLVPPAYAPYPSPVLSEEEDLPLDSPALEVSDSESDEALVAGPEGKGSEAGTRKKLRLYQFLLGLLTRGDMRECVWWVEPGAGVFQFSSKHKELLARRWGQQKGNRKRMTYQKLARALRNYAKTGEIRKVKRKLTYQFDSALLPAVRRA
The target in the next assay is T6, ELK3 (Homo sapiens, UniProt P41970 1-407).
T6 sequence: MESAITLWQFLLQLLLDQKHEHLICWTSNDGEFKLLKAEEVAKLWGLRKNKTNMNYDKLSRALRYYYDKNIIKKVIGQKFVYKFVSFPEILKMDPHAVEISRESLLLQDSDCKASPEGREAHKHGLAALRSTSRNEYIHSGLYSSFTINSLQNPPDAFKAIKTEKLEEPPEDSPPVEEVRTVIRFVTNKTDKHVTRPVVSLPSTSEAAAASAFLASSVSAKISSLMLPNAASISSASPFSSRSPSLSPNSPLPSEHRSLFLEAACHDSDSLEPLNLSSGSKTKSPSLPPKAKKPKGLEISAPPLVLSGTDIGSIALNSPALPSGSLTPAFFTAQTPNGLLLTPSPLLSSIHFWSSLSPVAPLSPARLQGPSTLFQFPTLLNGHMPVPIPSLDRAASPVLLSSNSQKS
Particulars: protein: recombinant; tags: N-terminal GST; dsDNA, one strand shown. The procedure, abridged: as §1

The target of another assay is T7, FEV (Homo sapiens, UniProt Q99581 1-238).
T7 sequence: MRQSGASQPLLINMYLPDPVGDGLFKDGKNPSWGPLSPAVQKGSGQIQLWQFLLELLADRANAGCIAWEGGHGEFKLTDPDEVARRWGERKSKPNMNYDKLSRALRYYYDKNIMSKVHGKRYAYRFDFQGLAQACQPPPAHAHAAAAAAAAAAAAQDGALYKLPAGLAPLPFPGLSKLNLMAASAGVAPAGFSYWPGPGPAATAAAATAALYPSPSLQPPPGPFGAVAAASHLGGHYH
To be noted: protein: recombinant; tags: N-terminal GST; dsDNA, one strand shown. The procedure, abridged:
as §1

A further assay addresses ETV5 (Homo sapiens, UniProt P41161 1-510). To be noted: protein: recombinant; tags: N-terminal GST; dsDNA, one strand shown. The procedure, abridged: as §1
In the next assay the target is HSF1 (Homo sapiens, UniProt Q00613 1-529). Particulars: protein: recombinant; tags: N-terminal GST; chain copies: 3; dsDNA, one strand shown. The procedure, abridged: as §1
Sequence of HSF1 (Q00613 whole entry): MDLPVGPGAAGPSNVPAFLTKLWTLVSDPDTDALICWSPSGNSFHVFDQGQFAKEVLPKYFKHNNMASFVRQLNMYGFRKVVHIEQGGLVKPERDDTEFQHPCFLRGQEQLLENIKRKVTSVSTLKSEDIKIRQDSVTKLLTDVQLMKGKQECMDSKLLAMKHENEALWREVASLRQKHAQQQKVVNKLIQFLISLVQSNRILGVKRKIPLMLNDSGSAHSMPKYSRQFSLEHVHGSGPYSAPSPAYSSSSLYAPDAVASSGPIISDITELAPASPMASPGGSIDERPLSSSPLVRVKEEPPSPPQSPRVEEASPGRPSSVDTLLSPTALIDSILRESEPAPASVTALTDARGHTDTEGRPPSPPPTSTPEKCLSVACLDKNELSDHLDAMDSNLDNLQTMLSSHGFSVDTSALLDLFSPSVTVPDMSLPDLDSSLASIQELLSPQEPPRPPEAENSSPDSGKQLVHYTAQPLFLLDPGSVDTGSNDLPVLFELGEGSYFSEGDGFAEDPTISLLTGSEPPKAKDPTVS
A further assay deals with T8, SPIC (Homo sapiens, UniProt Q8N5J4 1-248).
T8 sequence: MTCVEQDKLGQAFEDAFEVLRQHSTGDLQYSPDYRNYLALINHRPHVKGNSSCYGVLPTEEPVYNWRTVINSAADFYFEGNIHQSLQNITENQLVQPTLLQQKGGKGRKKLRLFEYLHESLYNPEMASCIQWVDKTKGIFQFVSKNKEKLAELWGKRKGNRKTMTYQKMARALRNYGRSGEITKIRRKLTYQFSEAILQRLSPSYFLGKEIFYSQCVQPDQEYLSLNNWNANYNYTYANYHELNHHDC
Particulars: protein: recombinant; tags: N-terminal GST; dsDNA, one strand shown. The procedure, abridged:
as §1

For a further assay, the target named is ELF4 (Homo sapiens, UniProt Q99607 1-663). Particulars: protein: recombinant; tags: N-terminal GST; dsDNA, one strand shown. The procedure, abridged:
as §1

The next assay has as its target T9, ELK4 (Homo sapiens, UniProt P28324-2 1-405).
T9 sequence: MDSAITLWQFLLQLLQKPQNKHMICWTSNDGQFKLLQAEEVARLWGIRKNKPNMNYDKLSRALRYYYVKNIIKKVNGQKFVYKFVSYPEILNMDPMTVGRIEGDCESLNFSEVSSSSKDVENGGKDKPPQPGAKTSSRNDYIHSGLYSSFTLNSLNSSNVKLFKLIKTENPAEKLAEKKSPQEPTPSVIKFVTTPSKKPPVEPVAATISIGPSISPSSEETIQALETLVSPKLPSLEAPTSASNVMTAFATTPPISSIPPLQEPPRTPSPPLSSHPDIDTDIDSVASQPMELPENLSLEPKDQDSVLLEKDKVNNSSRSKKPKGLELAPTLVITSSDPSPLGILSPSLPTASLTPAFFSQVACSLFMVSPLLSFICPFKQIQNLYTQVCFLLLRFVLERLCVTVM
Particulars: protein: recombinant; tags: N-terminal GST; dsDNA, one strand shown. The procedure, abridged:
as §1

The target in another assay is T10, ETV2 (Homo sapiens, UniProt O00321 1-342).
T10 sequence: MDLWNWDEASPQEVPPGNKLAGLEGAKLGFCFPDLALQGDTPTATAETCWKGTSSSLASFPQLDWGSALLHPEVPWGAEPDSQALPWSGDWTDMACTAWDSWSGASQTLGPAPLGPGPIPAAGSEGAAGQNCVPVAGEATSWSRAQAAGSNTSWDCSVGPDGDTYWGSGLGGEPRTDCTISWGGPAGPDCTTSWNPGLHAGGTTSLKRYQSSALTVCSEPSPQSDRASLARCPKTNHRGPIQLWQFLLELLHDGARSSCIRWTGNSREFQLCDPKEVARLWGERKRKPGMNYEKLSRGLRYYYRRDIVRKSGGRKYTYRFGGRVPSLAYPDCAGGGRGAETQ
To be noted: protein: recombinant; tags: N-terminal GST; dsDNA, one strand shown. The procedure, abridged: as §1

Another assay deals with T11, ELF3 (Homo sapiens, UniProt P78545 1-371).
T11 sequence: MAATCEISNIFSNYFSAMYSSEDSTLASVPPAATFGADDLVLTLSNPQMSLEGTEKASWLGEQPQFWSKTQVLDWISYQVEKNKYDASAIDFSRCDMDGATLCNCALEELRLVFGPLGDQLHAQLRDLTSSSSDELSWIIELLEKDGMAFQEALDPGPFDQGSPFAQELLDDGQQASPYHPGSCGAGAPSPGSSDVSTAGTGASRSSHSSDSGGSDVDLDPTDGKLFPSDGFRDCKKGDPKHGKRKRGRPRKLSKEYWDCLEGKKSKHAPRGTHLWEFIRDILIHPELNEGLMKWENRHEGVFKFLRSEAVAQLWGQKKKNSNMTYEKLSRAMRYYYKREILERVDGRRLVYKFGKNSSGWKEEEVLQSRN
To be noted: protein: recombinant; tags: N-terminal GST; dsDNA, one strand shown. The procedure, abridged: as §1

For a further assay, the target named is CRX (Homo sapiens, UniProt O43186 1-299). To be noted: protein: recombinant; tags: N-terminal GST; dsDNA, one strand shown. The procedure, abridged:
as §1

The next assay deals with ETV1 (Homo sapiens, UniProt P50549 1-477). Particulars: protein: recombinant; tags: N-terminal GST; dsDNA, one strand shown. The procedure, abridged:
as §1

Sequence of ETV5 (P41161 whole entry): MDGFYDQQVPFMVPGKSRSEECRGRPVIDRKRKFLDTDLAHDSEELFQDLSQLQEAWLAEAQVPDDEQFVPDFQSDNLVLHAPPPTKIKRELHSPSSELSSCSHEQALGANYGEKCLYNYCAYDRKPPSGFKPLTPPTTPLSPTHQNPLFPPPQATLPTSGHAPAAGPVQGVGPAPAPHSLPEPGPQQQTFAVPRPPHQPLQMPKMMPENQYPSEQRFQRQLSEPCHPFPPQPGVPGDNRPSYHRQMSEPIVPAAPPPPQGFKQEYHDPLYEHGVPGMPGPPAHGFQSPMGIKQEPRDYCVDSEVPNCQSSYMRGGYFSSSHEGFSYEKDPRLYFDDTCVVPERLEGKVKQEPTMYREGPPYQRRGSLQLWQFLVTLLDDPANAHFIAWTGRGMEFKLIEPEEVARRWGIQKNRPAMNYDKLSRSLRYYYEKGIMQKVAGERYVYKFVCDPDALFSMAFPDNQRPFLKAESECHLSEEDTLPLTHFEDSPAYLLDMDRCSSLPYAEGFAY
Sequence of CRX (O43186 whole entry): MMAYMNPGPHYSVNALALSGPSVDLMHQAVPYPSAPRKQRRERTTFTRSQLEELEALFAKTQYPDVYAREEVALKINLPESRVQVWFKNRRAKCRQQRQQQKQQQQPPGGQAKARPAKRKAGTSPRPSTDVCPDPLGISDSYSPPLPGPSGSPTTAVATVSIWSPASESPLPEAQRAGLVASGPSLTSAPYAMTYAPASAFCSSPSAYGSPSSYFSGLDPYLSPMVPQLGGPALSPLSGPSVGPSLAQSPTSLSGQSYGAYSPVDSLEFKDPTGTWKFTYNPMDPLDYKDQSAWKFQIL
Sequence of ETV1 (P50549 whole entry): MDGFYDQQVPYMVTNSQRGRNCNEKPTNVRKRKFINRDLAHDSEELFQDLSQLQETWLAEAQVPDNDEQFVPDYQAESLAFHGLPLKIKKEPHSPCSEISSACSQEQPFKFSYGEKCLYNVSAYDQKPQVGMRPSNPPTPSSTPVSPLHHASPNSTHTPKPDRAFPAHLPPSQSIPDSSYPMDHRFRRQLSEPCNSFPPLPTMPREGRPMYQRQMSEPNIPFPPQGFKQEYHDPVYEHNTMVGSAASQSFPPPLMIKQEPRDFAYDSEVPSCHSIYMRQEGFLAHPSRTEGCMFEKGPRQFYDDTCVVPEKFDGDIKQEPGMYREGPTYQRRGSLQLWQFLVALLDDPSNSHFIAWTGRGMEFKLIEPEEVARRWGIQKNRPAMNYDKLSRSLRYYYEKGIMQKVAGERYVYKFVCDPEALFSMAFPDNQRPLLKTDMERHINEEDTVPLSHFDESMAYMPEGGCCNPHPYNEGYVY
Sequence of ELF4 (Q99607 whole entry): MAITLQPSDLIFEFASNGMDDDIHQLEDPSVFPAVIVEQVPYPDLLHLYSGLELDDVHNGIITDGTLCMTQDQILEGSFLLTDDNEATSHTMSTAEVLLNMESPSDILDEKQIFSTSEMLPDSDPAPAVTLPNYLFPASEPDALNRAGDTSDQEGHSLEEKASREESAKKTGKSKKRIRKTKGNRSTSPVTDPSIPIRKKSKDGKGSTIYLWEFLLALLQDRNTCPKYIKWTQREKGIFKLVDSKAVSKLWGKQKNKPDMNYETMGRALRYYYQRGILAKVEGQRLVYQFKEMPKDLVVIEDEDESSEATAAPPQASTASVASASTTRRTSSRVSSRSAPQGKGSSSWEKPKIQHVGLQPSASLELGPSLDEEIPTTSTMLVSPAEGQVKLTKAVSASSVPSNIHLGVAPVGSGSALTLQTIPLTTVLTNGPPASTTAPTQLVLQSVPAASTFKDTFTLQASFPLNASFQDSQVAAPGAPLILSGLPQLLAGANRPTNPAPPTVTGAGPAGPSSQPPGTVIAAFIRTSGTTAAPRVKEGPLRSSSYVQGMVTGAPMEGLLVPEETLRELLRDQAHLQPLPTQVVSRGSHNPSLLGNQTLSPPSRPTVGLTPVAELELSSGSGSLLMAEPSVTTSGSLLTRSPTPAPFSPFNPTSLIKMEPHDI

As to TTTACG, the binding signal is 1.39 fold enrichment (6-mer frequency, TF over GST control) with FLI1; 1.28 fold enrichment (6-mer frequency, TF over GST control) with ELK1; 1.34 fold enrichment (6-mer frequency, TF over GST control) with GABPA; 1.26 fold enrichment (6-mer frequency, TF over GST control) with ERG; 1.26 fold enrichment (6-mer frequency, TF over GST control) with ELF1; 1.3 fold enrichment (6-mer frequency, TF over GST control) with EHF. Moreover, the binding signal was 1.33 fold enrichment (6-mer frequency, TF over GST control) with SPI1; 1.23 fold enrichment (6-mer frequency, TF over GST control) with SPIB; 1.27 fold enrichment (6-mer frequency, TF over GST control) with ELK3; 1.26 fold enrichment (6-mer frequency, TF over GST control) in the assay with FEV; 1.28 fold enrichment (6-mer frequency, TF over GST control) with ETV5; 1.32 fold enrichment (6-mer frequency, TF over GST control) with HSF1. The binding signal with SPIC was 1.24 fold enrichment (6-mer frequency, TF over GST control); with ELF4 it was 1.32 fold enrichment (6-mer frequency, TF over GST control); with ELK4 it was 1.29 fold enrichment (6-mer frequency, TF over GST control); with ETV2, 1.33 fold enrichment (6-mer frequency, TF over GST control); in the assay with ELF3, 1.28 fold enrichment (6-mer frequency, TF over GST control); with CRX it was 1.62 fold enrichment (6-mer frequency, TF over GST control). In addition, in the assay with ETV1, the binding signal is 1.32 fold enrichment (6-mer frequency, TF over GST control).
